# Data taken from PubChem BioAssay (NCI).
# This is part of a sample that, as a whole, favours compounds with a hit. Of some 83,000 tested, about 20% had one in any assay.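 Plates (96-well) were seeded with cells, treated with compound at one concentration, and incubated for 48 hours before percent growth was determined.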 Values without a mark were called inactive. Activity calls are given as the source filed them. The calls were made as follows: active = growth percent below 10; inactive = the rest.
# Tests used:
# Assay in all cases: NCI-60 one-dose screen, 48 h (100 = growth as untreated, 0 = no growth, -100 = all killed)
# Details in all cases: 10 µM unless noted
# [1] = tested on: T-47D breast
# [2] = tested on: MDA-MB-435 melanoma
# [3] = tested on: SW-620 colon
# [4] = tested on: MCF7 breast
# [5] = tested on: HCC-2998 colon
# [6] = tested on: KM12 colon
# [7] = tested on: HCT-116 colon
# [8] = tested on: BT-549 breast
Compound,growth [1],growth [2],growth [3],growth [4],growth [5],growth [6],growth [7],growth [8]
CCCCn1c(Cc2ccc(OC)cc2)nc2cc(OC)c(OC)cc2c1=O,57%,83.7%,92.5%,81.3%,98.1%,93.6%,–,–
CC(C)(C)c1ccc(OCCOC(=O)CBr)cc1,94.2%,112%,86.2%,98.3%,104%,87.7%,83.7%,–
CC(=O)N1CCN(CCNC(=O)n2cc(-c3ccncc3)c(-c3ccc(O)c(Cl)c3)n2)CC1,112%,103%,130%,102%,118%,103%,111%,–
O=[N+]([O-])c1ccc(-c2ncc(-c3ccc(O)cc3O)[nH]2)cc1,102%,121%,106%,90.3%,123%,112%,–,–
Oc1ccccc1\C=N/N=C/C=C/c1ccccc1,–,105%,106%,81.4%,95.3%,92.8%,103%,91.4%
Cc1nc(N)sc1C(=O)NCCO,106%,128%,109%,98.2%,168%,102%,99.6%,–
O=Nc1ccc(O)c2ccccc12,-9.85% (active),-63.8% (active),12.1%,-37.8% (active),68.4%,14%,0.195% (active),–
c1ccc(Nc2ncc3c(n2)-c2cccn2CC3)cc1,–,105%,102%,13.4%,47.5%,27.9%,92%,102%
N#Cc1c2ncccc2c2nnc3cc(Cl)c(Cl)cc3n12,60.4%,106%,78.7%,–,75.6%,89%,–,–
CCOc1ccc(/C=N/NC(=O)c2cccc3ccccc23)cc1OCC,–,111%,105%,92.9%,105%,103%,103%,86.5%
NCCCOc1cc(Cl)ccc1NC(=O)c1cc2ccccc2cc1OCCCN,-70.5% (active),-68.5% (active),-92% (active),-93.9% (active),–,-94.9% (active),-97.3% (active),–
O=C(Nc1ccc(-n2cc(-c3ccncc3)c(-c3ccc(Cl)c(O)c3)n2)cc1)Nc1ccc(Cl)c(C(F)(F)F)c1,4.31% (active),-37.7% (active),11%,-0.973% (active),0.686% (active),1.21% (active),-15.8% (active),–
Cc1sc(NC(=O)c2ccc(C(C)(C)C)cc2)c(C(=O)O)c1C,–,96.1%,60%,62.2%,71.2%,28.8%,45.3%,88.8%
CC(=O)OCC1O[C@@H](OC(C)=O)[C@@H](NC(=O)NS(=O)(=O)c2ccccc2)C(OC(C)=O)[C@@H]1OC(C)=O (stereo not given in full),–,105%,111%,92.6%,113%,105%,108%,102%
C/C(=N\Nc1ccc(Cl)cn1)c1ccc2ccccc2n1,–,31.9%,27.5%,7.14% (active),38.1%,20.2%,6.22% (active),21.6%
